The results in this text go back to PubChem BioAssay AID2314 (National Center for Advancing Translational Sciences (NCATS), 2010).

Molecules are shown by their SMILES. Where “and” joins values, the source holds several entries; their conditions need not be identical. Identical values can stand only once. In all, about 300,000 compounds went through this assay and about 37,000 (12%) were called active. The full list was thinned out, with actives kept by preference. Values without a mark were called inactive. Cut-off read from the data, not from the text of the source: active = max response mostly above about 13% (no sharp cut-off); inactive = mostly below about 14%.

This test in a line: Cycloheximide Counterscreen for Small Molecule Inhibitors of Shiga Toxin. Note: read at 38.3 µM for the half of the compounds with a filed dose; 0% is about no effect. To be noted: cell reporter, cycloheximide protein synthesis inhibition counterscreen; stronger effect = higher value. A general note: A counterscreen serves to expose hits that act by an unwanted route or on another target.
On to `COC(=O)c1ccc(CN2C(=O)NC(c3ccccc3)(c3ccccc3)C2=O)o1`, for which the max response was -8.22%. Consider `O=S(=O)(c1ccccc1)c1nc(Cc2ccccc2)oc1N1CCOCC1`, for which the max response is -5.23%. Consider `CCc1ccc(NC(=O)C(=O)NNC(=O)c2cccs2)cc1`, for which the max response was 27.8% (active). In the case of `Cc1nc2nc(SCC(=O)Nc3cccc(F)c3)[nH]c2cc1Br`, the max response was 1.17%. In the case of `COC(=O)Cn1cc(/C=C/[N+](=O)[O-])c2ccccc21` it was 0.349%; in that of `Cc1ccc(-c2nnc(-n3nnc4ccccc43)c3ccccc23)cc1`, 9.11%; in that of `Cc1cccc(-n2c(O)c(C=Nc3ccccc3N)c(=O)[nH]c2=O)c1`, 39.4% (active).

On to `Cc1cc(Br)ccc1NC(=O)c1cnc(N2CCN(c3ccccn3)CC2)c2ccccc12`, for which the max response is -4.22%.

`COc1ccccc1CN(C)c1nnnn1-c1ccccc1`: the max response was -3.28%. For the compound `O=C(NC1CCCC1)C(c1ccco1)N(C(=O)c1ccco1)c1ccc(F)cc1` (stereo not given), the max response was -3.92%. As for `COC(=O)N/N=C/c1cn(CCCOc2ccc(C)cc2)c2ccccc12`, the max response is 44.1% (active). The figure for `CC(NC(=O)C(C)(C)C)C(c1cccs1)N1CCN(Cc2ccccc2)CC1` (stereo not given) is 1.72%; for `O=C(NCc1ccc(F)cc1)C1CCN(C(=O)Nc2ccc(F)cc2)CC1` it is -0.971%; for `O=C(c1ccccc1)c1ccc(OCC(O)CN2CCCC2)cc1` (stereo not given) it is 5.75%. The figure for `c1ccc(CN2CCC(N=C3NN=C(c4ccc5c(c4)OCCO5)CS3)CC2)cc1` is 32.2% (active). For the compound `Cc1cc(OCCCCOc2ccc(C#N)cc2)ccc1[N+](=O)[O-]`, the max response is -6.16%.

For `COC(=O)c1ccc(C23CC4(C2)[C@H](CN(Cc2cccnc2)[C@@H]4c2ccccc2)C3c2ccc(Cl)nc2)cc1` (stereo not given in full), the max response is -2.32%.

In the case of `CCN1C(=NCCc2cccnc2)N[C@@H](c2ccccc2)[C@H](C(=O)OC)[C@H]1C`, the max response is 3.2% and 1.95%. In the case of `Cc1ccc(N2C(=O)CN=C2Nc2nc(C)cc(C)n2)cc1` it was -2.81%.

As to `COc1ccc(NC(=O)COC(=O)c2ccc(NS(=O)(=O)/C=C/c3ccccc3)cc2)cc1`, the max response is 0.764%.

Take `CCn1c(=O)c2cc(C(=O)Nc3cccc(C(C)=O)c3)sc2c2ccccc21`: the max response is -2.44%. `COC(=O)c1ccc(COc2cc([N+](=O)[O-])cc3cccnc23)cc1`: the max response is 0.536%. In the case of `COc1ccc2oc(C(=O)NCc3ccco3)c(C)c2c1` it was 31.4% (active). Consider `O=C(NC(=S)Nc1ccc(Cl)cc1Cl)C1CC1`, for which the max response is 39.5% (active). Turning to `CCCOC1CCCN(C(=O)c2cc(COc3cncc(Cl)c3)on2)C1` (stereo not given), the max response is 40.2% (active). In the case of `CC(C)NC(=O)CSc1ccccc1C(=O)NCc1ccc2c(c1)OCO2` it was 3.57%; in that of `COc1ccc(-n2nnnc2SCc2nc(N)nc(N3CCOCC3)n2)cc1`, -3.81%; in that of `CCOc1ccc2[nH]c3nc(SCC(=O)NC4CCCC4)nnc3c2c1`, -2.15%. As to `COc1ccc(CCNC(=O)C(Sc2ccccn2)c2ccccc2)cc1OC` (stereo not given), the max response is -1.92%.

As for `CN(C)C(=O)Oc1ccc2c(c1)O/C(=C\c1ccccc1)C2=O`, the max response is 44.1% (active).

`COc1ccc([N+](=O)[O-])cc1N(CC(O)CN(CC(C)C)CC(C)C)S(=O)(=O)c1ccc(C)cc1` (stereo not given): the max response was 9.04%.

On to `COc1ccc(NC(=O)c2ccccc2[N+](=O)[O-])cc1OC`, for which the max response is 3.51%. With `COc1ccc(Cl)cc1C(=O)Nc1ccc(N(C)C(C)=O)cc1`, the max response was 34.7% (active). The figure for `O=C(CCN1CCCO1)N1CCCC(N2CCN(c3cccc(C(F)(F)F)c3)CC2)C1` (stereo not given) is 7.08%; for `CCC(C)NCC(=O)Nc1ccc([N+](=O)[O-])cc1C(=O)Nc1ccccc1F` (stereo not given) it is 9.91%. The figure for `Nc1cc(N)nc(SCc2cccc(F)c2)n1` is 45.9% (active); for `CC(=O)c1ccc(NC(=O)Nc2ccc([N+](=O)[O-])cc2C)cc1` it is -0.717%; for `CC(=O)Nc1ccc(-c2nc3ccccc3o2)cc1` it is 35.3% (active). Regarding `COc1ccc(/C(O)=C2/C(=O)C(=O)N(CCCN(C)C)C2c2ccccc2)cc1OC` (stereo not given), the max response was 5.45%. In the case of `COc1ccc(N(CC(=O)NCc2ccc(F)cc2)C(=O)CCC(=O)Nc2nccs2)cc1` it was 2.82%; in that of `O=C(Cc1cccs1)Nc1nnc(SCc2ccc(F)cc2)s1`, -3.78%. The figure for `Cc1ccc(-c2noc(CNC(=O)c3ccoc3C)n2)cc1` is 11%; for `O=C(Oc1ccc([N+](=O)[O-])cc1)c1ccc(Cl)c(S(=O)(=O)N2CCCCC2)c1` it is 7.89%; for `Cc1ccc(-c2nc(C)sc2CC(=O)OCC(=O)Nc2c(F)cccc2F)cc1` it is 1.62%. The figure for `N#Cc1c(-c2ccc(F)cc2)cc(C2CC2)nc1SCC(=O)c1cccs1` is -0.655%; for `CC(C)(C)c1ccc(NC(=O)NCc2ccco2)cc1` it is 47.3% (active). As to `O=C(Nc1nncs1)c1ccccc1NS(=O)(=O)c1cccs1`, the max response is 2.77%. In the case of `CCSc1nc2sc3c(c2c(=O)[nH]1)CC(C)(C)OC3` it was 0.89%; in that of `CCn1c(C(O)c2cc(OC)ccc2OC)nc2ccccc21` (stereo not given), 5.8%; in that of `O=[N+]([O-])c1ccc2nc(-c3ccccn3)[nH]c2c1`, 51% (active). The figure for `COc1ccc(/C=C/C(=O)c2ccc(OC)cc2O)cc1` is 41.2% (active); for `Cc1ccc(-c2nn(-c3ccccc3)cc2/C=N/NC(=O)c2ccc3c(c2)OCO3)cc1` it is 16.9% (active). For `CN1CCN(C(=O)/C(=C\c2ccc3c(c2)OCO3)NC(=O)c2cccs2)CC1`, the max response was -1.19%. In the case of `C=CCn1c(CCNC(=O)c2cccs2)n[nH]c1=S`, the max response is 2.82%. With `CCN(C(=O)Cc1c(C(=O)O)n(CC)c2ccccc12)c1ccccc1C`, the max response is -1.37%. As to `C=C(C)C(=O)Nc1cccc(C(C)=O)c1`, the max response is -4.07%. For `O=C(c1cccc(Br)c1)N1CCN(C2=NS(=O)(=O)c3ccccc32)CC1`, the max response is -3.24%. In the case of `CC(=O)c1ccc(NC(=O)c2cc(-c3cccs3)on2)cc1` it was 16.4% (active); in that of `CCCC(=O)Nc1cccc(-c2cn3ccsc3n2)c1`, 27.2% (active); in that of `O=C(CCCOc1ccc(Cl)cc1Cl)NNC(=O)C1CCC1`, 3.02%.

With `Cc1ccc(C2=N/C(=C\c3ccc(OS(=O)(=O)c4ccc(C)cc4)cc3)C(=O)O2)cc1`, the max response was 0.746%. On to `COc1ccccc1-n1c(SCC(=O)Nc2cccc(C(=O)O)c2)nnc1-c1ccccc1O`, for which the max response is 0.473%. In the case of `O=C(c1ccncc1)N1CCN(c2ccc3ccccc3n2)CC1` it was 8.94%; in that of `CCCc1nnc(SCC(=O)N2C(C)CCCC2C)n1CC` (stereo not given), 7.27%; in that of `O=C(CCOc1ccccc1)NCc1ccccc1`, -2.09%. The figure for `CC(=O)Nc1cccc(-c2cnc3ccccc3n2)c1` is 34.8% (active); for `Cc1cccc(NC(=O)CCN2CC(C)CC(C)C2)c1` (stereo not given) it is -2.06%; for `CC(NC(=O)CNC(=O)Cc1cccc2ccccc12)c1ccc(S(N)(=O)=O)cc1` (stereo not given) it is 4.99%.

Turning to `Cc1nnc(-c2ccc(Oc3ccc(C)c(C)c3)c([N+](=O)[O-])c2)o1`, the max response is 4.56%. With `Cc1cc(=O)[nH]c(N/N=C/c2ccc3c(c2)OCCO3)n1`, the max response is 38.7%. With `CCOC(CNC(=O)C1CCN(S(=O)(=O)c2ccc3nc4c(c(C(=O)O)c3c2)CC(C)CC4)CC1)OCC` (stereo not given), the max response is -3.45%. As for `COc1ccc(C(=O)Nc2ccc3c(c2)OCO3)cc1OC`, the max response is 57.2% (active).

As for `COc1ccc2c(c1)CCc1c(C(=O)N3CCCC3)noc1-2`, the max response is 36.2% (active). The figure for `CN(Cc1ccccc1)C(=O)c1cccc(C(=O)N(C)Cc2ccccc2)c1` is -3.47%. The figure for `O=C(Nc1cccc(-n2cnnn2)c1)c1cccnc1` is -4.68%; for `Cc1ccnc(N2C(=O)c3ccc([N+](=O)[O-])cc3C2=O)c1` it is -0.576%; for `CN1CCN(Cc2ccc(OC(F)(F)F)cc2)CC1` it is -2.95%. In the case of `COc1ccccc1OCC(=O)Nc1c2c(nn1-c1ccc(F)cc1)CS(=O)(=O)C2` it was -3.21%; in that of `COc1cc(C(=O)N2CCN(C/C=C/c3ccccc3)CC2)cc(OC)c1C`, -2.42%; in that of `S=C(c1ccccc1)N1CCCC1`, -0.586%. For the compound `CCn1c2ccc(F)cc2c2nnc(SCCN3CCOCC3)nc21`, the max response was 8.52%. In the case of `O=C(CN1C(=O)COc2ccc(Cl)cc21)Nc1ccc(N2CCOCC2)cc1`, the max response was 1.87%. For `Cc1c(C(=O)OC(C)C)sc(NC(=O)c2cccnc2)c1C#N`, the max response is 1.72%. The figure for `COc1ccc(C(C(=O)NC(C)(C)C)N(Cc2ccc(F)cc2)C(=O)CCC(=O)Nc2cc(C)on2)cc1` (stereo not given) is -0.261%. In the case of `CC(=O)C1=C(O)C(=O)N(c2cccnc2)C1c1ccc([N+](=O)[O-])cc1` (stereo not given) it was -2.81%. The figure for `O=C(Cc1cc(=O)[nH][nH]1)N/N=C/c1ccccc1[N+](=O)[O-]` is -3.9%. Consider `CCOC(=O)C1(Cc2ccccc2C)CCCN(C(=O)CCc2c(C)noc2C)C1` (stereo not given), for which the max response was 9.83%.

Regarding `O=C(O)CCCC(=O)N1N=C(c2ccco2)CC1c1ccco1` (stereo not given), the max response was -3.77%. The figure for `Cc1cnc(NC(=O)CSc2c(Cl)cccc2Cl)s1` is 5.96%; for `O=C(NC1CCCC1)C(c1c(F)cccc1Cl)N(C(=O)c1csnn1)C1CC1` (stereo not given) it is -1.83%. `CC(C)=C(NC(=O)c1ccccc1)C(=O)N/N=C(\C)c1ccccc1O`: the max response is 1.01%.

As to `Cc1ccc(NC(=O)Nc2cccnc2)cc1`, the max response was 24.6% (active).

In the case of `COc1ccccc1CNC(=O)c1ccc(N(C)S(=O)(=O)c2ccc(C)cc2)cc1`, the max response was -0.735%. In the case of `Cc1noc(C)c1C(=O)NCCc1ccc(S(N)(=O)=O)cc1` it was -1.04%.

`O=C(CCn1c(=S)[nH]c2cc3c(cc2c1=O)OCO3)NCc1ccc(Cl)cc1`: the max response is 12.5%.
